Sampled rows, rich in hits. Any-hit rate of the full collection: about 12%.
HP1b binding inh – HP1-beta chromodomain-methylated histone interaction inhibition | AlphaScreen HP1-beta / biotin-H3K9me3 peptide binding | P83916 | Potency, µM (top dose mostly 114 µM), inactives show top-dose activity change, negative = inhibition, hits mostly inhibitors | 390,000 tested, 0.56% active; note: nearly all actives have a fitted effect of over 70% in size
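AlphaScreen: HP1-beta (50 nM) preformed 30 min with biotin-H3(1-18)K9me3 peptide (50 nM) in PBS pH 7.4, 0.01% Tween-20. Compound added for 30 min at RT, then streptavidin donor/nickel chelate acceptor beads (10 ug/mL) for 30 min.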
G9a block – inhibitors of human histone lysine methyltransferase G9a | Potency, µM (top dose mostly 102 µM), without a hit: top-dose activity, negative = inhibition, usual class: inhibitors | G9a H3K9 monomethylation, AlphaScreen, 2 h | 350,000 tested, 8.8% active; note: % is set by controls: 0 for no effect and ±100 for the full control effect; nearly all actives have a fitted effect of over 75% in size
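Using a bead-based AlphaScreen, monomethylated H3K9 product from 2 h room-temperature reactions (G9a 20 nM, peptide 500 nM, SAM 20 uM) was detected with 0.5 ug/mL rabbit anti-H3K9me1 antibody.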
Sfp inh – blocks B. subtilis Sfp PPTase activity; 310,000 tested, 3.5% active; Q9F4F7; Biochemical Sfp PPTase activity, qHTS; Potency, µM, without a hit: largest response in the series, negative = inhibition, hits mostly inhibitors; AID 1490;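 note: the enzyme is Sfp with the accession as filed and its product quenches rhodamine fluorescence; 0% = enzyme reaction without inhibitor and -100% = no enzyme wells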
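With Hepes-Na pH 7.6 buffer containing 10 mM MgCl2, Sfp (15 nM) modified BHQ-2-YbbR (12.5 uM) using rhodamine-CoA (5 uM). Two reads 30 minutes apart at 525/598 nm yielded each well's rate.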
JMJD2A Tudor – inhibitors of human JMJD2A Tudor domain; 390,000 tested, 4.4% active; AlphaScreen JMJD2A-Tudor / H3K4me3 peptide binding; Potency, µM (top dose mostly 114 µM), inactives show top-dose activity change, negative = inhibition, usual class: inhibitors; note: % is set by controls: 0 for no effect and ±100 for the full control effect; nearly all actives have a fitted effect of over 50% in size
BAZ2B inh – blocks human BAZ2B | AlphaScreen BAZ2B-H3K14Ac peptide displacement | Potency, µM (series often up to 114 µM), for inactives: top-dose activity change, negative = inhibition, usual class: inhibitors | 360,000 tested, 4.4% active; note: % is set by controls: 0 for no effect and ±100 for the full control effect; nearly all actives have a fitted effect of over 60% in size
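Compounds, titrated to a top concentration of 110 uM, were incubated 30 min at room temperature with preformed BAZ2B/acetyl-K14 H3 peptide complex (50 nM each). Proximity signal was measured by AlphaScreen after 20 min with beads.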
Starred values were filed as active, the others as inactive; ? = inconclusive; · = no result shown; ! = a repeat was not active; [ ] = remark or other dose. Calls come from the whole dose curve; as a rule, active = well fitted curve in the direction sought with a large enough effect; inconclusive = small, poorly fitted or top-dose-only effect, or another doubt; inactive = no such curve, though single readings can be large; an effect the other way counts as inactive or inconclusive. Potency is the fitted concentration of half-maximal effect.

SMILES | HP1b binding inh | G9a block | Sfp inh | JMJD2A Tudor | BAZ2B inh
CCOC(=O)C1=C(COC(=O)/C=C/c2ccco2)NC(=O)NC1C (stereo not drawn) | ? | 27.6%[0.501 µM] | · | 28.2µM* | 50.1µM*
CN1C(=O)c2ccc(NC(=O)c3c(C(=O)O)cccc3[N+](=O)[O-])cc2C1=O | 16.4% | 39.8µM* | -8.4% | -8.0% | 2.0%
O=C(CSc1nnc(CNC(=O)c2ccc(F)cc2)o1)NCc1ccc(F)cc1 | 22.3% | 47.9% | 5.4% | 4.9% | -13.0%
CCC(NC(=O)Cc1c(C)c2cc3c(cc2oc1=O)OC(C)(C)CC3)C(=O)O (stereo not drawn) | 60.0% | -1.3% | 6.0% | -17.8% | -0.1%
C=CC(=O)Nc1cccc(N(C)c2ccnc(Nc3ccc(N4CCN(C)CC4)cc3)n2)c1 | 50.1µM* | · | · | 14.1µM* | ·
COc1cccc(CN(C)Cc2c(O)ccc3ccccc23)c1 | 5.1% | 8.91µM* | -2.7% | -5.6% | 2.8%
COc1cc(Br)cc2cc(C(=O)OC3CCN(C)CC3)c(=O)oc12 | 49.0% | · | · | -6.7% | ·
CC(N1CCOC1=O)S(=O)(=O)c1ccccc1 (stereo not drawn) | 58.4% | ? | 63.1µM* | -11.1% | 50.1µM*
CC1=NN(c2ccc(S(=O)(=O)O)cc2Cl)C(=O)C1 | -0.7% | · | ? | ? | -2.4%
Cc1cc(=O)[nH]c(NN=C2CCC(C(C)(C)C)CC2)n1 (stereo not drawn) | 47.7% | 31.6µM* | 50.1µM* | -15.9% | 5.8%
Cc1ccc(NC(=O)C2CCC(=O)N2C(=O)OCc2ccccc2)cc1 (stereo not drawn) | 10.3% | -11.0% | -49.8% | -3.6% | -2.2%
CCOc1ccc(NC(=O)c2ccc(OC)cc2)cc1 | 49.8% | · | -5.6% | -10.3% | 2.5%
CC(C)c1ccc(OCCCN2CCCC2)cc1 | -26.4% | -10.1% | -12.2% | 56.2µM* | 56.2µM*
CCN1C(=S)SC(=O)C1=C1C=C(C)N(Cc2ccco2)C(C)=C1 | -43.8% | ? | 14.1µM* | -34.2% | ?
O=c1c2cc(N3CCOCC3)ccc2[nH]c(=S)n1Cc1ccccc1Cl | 64.4% | 41.7%[59 µM] | ? | -1.4% | -10.7%
NC(=O)Cn1c(=O)n(C2CCCCC2)c(=O)c2c3c(sc21)CCCCC3 | -9.6% | 9.2% | 50.1µM* | -12.5% | -6.7%
Cc1cc(C)c(CN2CCCC(CNC(=O)c3ccc(F)cc3)C2)c(-n2cccn2)c1 (stereo not drawn) | 40.1% | · | 1.8% | -4.1% | -0.7%
CCN(CC)c1ccc(S(=O)(=O)N2CCOCC2)cc1NC(=O)CNCc1ccccc1 | ? | ? | 35.5µM* | 89.1µM* | 50.1µM*
COC(=O)C1=C(O)/C(=C\c2cc(C)n(-c3ccccc3F)c2C)N=C1C | 11.7% | ? | 4.3% | -12.5% | 56.2µM*
O=C(NC(=S)NCC1CCCO1)c1ccco1 (stereo not drawn) | 10.2% | -36.1% | 19.6% | -13.1% | -11.8%
O=c1c2cc(Cl)ccc2nc(-c2ccccc2)n1O | -1.0% | -29.2% | 10.6% | ? | 79.4µM*
CC1(C)CC(=O)C2=C(C1)NC(SCC(=O)Nc1ccccc1)=C(C#N)C2c1ccco1 (stereo not drawn) | 1.5% | -1.4%[12.7 µM] | 5.4% | -34.9% | -37.3%
O=C(CN1C(=O)COc2ccccc21)NCCCN1CCN(Cc2ccccc2)CC1 | 15.7% | 9.4%[12.7 µM] | 9.2% | -20.9% | -1.5%
O=C(CC1SC(=O)N(c2ccccc2)C1=O)Nc1ccccc1 (stereo not drawn) | -4.4% | ? | ? | -34.3% | -36.1%
O=C1c2ccccc2C(=O)N1CCc1csc(-c2cccc(F)c2)n1 | 99.1% | -4.2% | -0.4% | 37.8% | 60.4%
SMILES | HP1b binding inh | G9a block | Sfp inh | JMJD2A Tudor | BAZ2B inh
CNC(=O)c1c(C)[nH]c(=S)c(C#N)c1-c1ccco1 | ? | · | 8.91µM* | 17.8µM* | ?
O=[N+]([O-])c1ccc2[nH]c3c(c2c1)CCCC3 | 2.6% | 39.8µM* | 12.5% | ? | ?
COc1ccc(S(=O)(=O)NCCN2CCOCC2)cc1Br | 24.1% | · | 0.0% | -2.4% | -7.3%
CCOC(=O)/C(=N\Nc1cc(C(F)(F)F)ccc1Cl)N(CC)CC | 7.0% | 3.55µM* | 13.5% | -30.1% | ?
CCN(CC(=O)Nc1ccccc1OC)C(=O)c1cc(-c2ccccc2)nn1-c1ccccc1 | 13.2% | ? | · | ? | 1.6%
O=C(CCN1C(=O)/C(=C\c2ccccc2)SC1=S)NNC(=O)c1ccccc1O | 32.3% | 7.6% | -11.9% | -9.8% | -9.1%
CN(C)c1cc[n+](CC(=O)Nc2ccc(OC(F)F)cc2)cc1 | -4.9% | · | -2.8% | ? | 50.1µM*
COc1ccc(-c2noc(C3CCCN(C(=O)Nc4ccccc4F)C3)n2)cc1 (stereo not drawn) | 37.5% | · | 3.2% | -5.2% | 0.5%
O=[S+]([O-])(c1ccc2c(c1)OCCO2)N1CCN([S+](=O)([O-])c2ccc(F)cc2Br)CC1 | · | · | · | -9.6% | ·
S=c1[nH]nc(COc2ccccc2)n1/N=C/C(Cl)=C/c1ccccc1 | ? | 9.5%[0.501 µM] | 56.2µM* | ? | ?
Cc1ccc(S(=O)(=O)Nc2nc3ccc(S(C)(=O)=O)cc3s2)cc1 | 15.5% | ? | 8.1% | -18.0% | -37.2%
CCOc1ccc(-c2nc(SCC(=O)Nc3ccc(C)c(C)c3)n3[nH]c(=O)cc3n2)cc1 | ? | -3.9%[59 µM] | · | 50.1µM* | 50.1µM*
C#CCOCCOCCOCCNc1nc(N2CCN(C(=O)[C@H]([C@@H](C)CC)n3cc(CCC(=O)O)nn3)CC2)nc(N2CCN(C(=O)[C@H](CCCCN)n3cc(CC(C)O)nn3)CC2)n1 (stereo partly drawn) | 30.7% | · | · | ? | ·
Cc1cccc(-c2nsc(SCC(=O)NCC3CCCO3)n2)c1 (stereo not drawn) | -9.5% | 17.8µM* | ? | -2.3% | -15.1%
O=C(CN1C(=O)C2(OCCO2)c2ccccc21)c1ccc(Br)cc1 | 34.9% | 39.8µM* | 9.2% | -7.1% | -31.3%
CCC12CCCN3CCc4c(n(c5ccccc45)C(O)(C(=O)OC)C1)C32 (stereo not drawn) | -3.2% | 50.1µM* | -17.2% | -29.9% | -26.2%
Cc1ccc(-c2csc(=Nc3ccccc3)n2Cc2ccc3c(c2)OCO3)cc1C | -7.0% | 14.1µM* | · | ? | 100µM*
O=C(Oc1ccc(=O)n(-c2ccccc2)n1)c1ccccc1 | 75.6% | ? | -26.5% | -8.7% | -5.4%
Nc1c(S(=O)(=O)O)cc(Nc2ccc(Cl)cc2)c2c1C(=O)c1ccccc1C2=O | · | · | 15.8µM* | · | ·
CCOc1ccc(NC(=O)CN(C)C(=O)Cc2c[nH]c3ccccc23)cc1OCC | -17.1% | 50.1µM* | · | -26.4% | -6.6%
O=C(CCCc1ccccc1)Nc1ccnn1C1CCN(Cc2ccc(Cl)cc2)CC1 | 5.3%[57 µM] | 23.5% | 0.3% | -22.4% | -20.2%
COC(=O)C(NC(=O)c1ccccc1)(Nc1nccs1)C(F)(F)F (stereo not drawn) | 26.4% | -0.6% | 2.1% | -23.9% | -0.3%
O=C(C1=C(O)C(=O)N(CCN2CCOCC2)C1c1cccc(Br)c1)c1cccs1 (stereo not drawn) | 68.7% | 56.2µM* | 3.3% | -9.1% | -8.5%
